Calls of active or inactive are those of the source. Unless noted, the rule behind the calls is not given here.
Legend:
[1] = tested on: XIP peptide (Xip251-270) binding; assay: small-molecule binders of XIP peptide, primary screen, biochemical, small-molecule microarray, fluorescence 635/667 nm, 0.1 µg/mL protein (AID 1182); conditions: fluorescent protein binding, 635 nm, higher = more signal, called active from +8 up or from −8 down
XIP peptide (Xip251-270) = assay: small-molecule binders of XIP peptide, primary screen, biochemical, small-molecule microarray, fluorescence 635/667 nm, 0.5 µg/mL protein (AID 1183); conditions: small-molecule microarray binding, fluorescence 635 nm; higher = more signal
[2] = Plasmodium falciparum growth inhibition, primary screen, strain 3D7, DAPI fluorescence, 100 nL (AID 1184);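 note: parasites grown inside human red blood cells in medium with human serum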; conditions: P. falciparum 3D7 growth, 3 d, higher = more signal
[3] = molecular target: Homeobox protein Hox-A13 (Mus musculus) (UniProt Q62424); assay: inhibitors of HoxA13-DNA binding, primary screen, biochemical, fluorescence polarization, labeled oligonucleotide (AID 1185); conditions: 15 min, higher = more signal, called active from +8 up or from −8 down
[4] = inhibitors of hydroxyurea-induced Chk1 phosphorylation, primary screen, imaging, HeLa, phospho-Chk1 antibody, percent positive cells (AID 1186); conditions: hydroxyurea-induced phospho-Chk1 immunofluorescence imaging, higher = more signal
[5] = inhibitors of hydroxyurea-induced Chk1 phosphorylation, primary screen, imaging, HeLa, phospho-Chk1 nuclear intensity (AID 1187); conditions: hydroxyurea-induced phospho-Chk1 immunofluorescence imaging, higher = more signal

Chain of Homeobox protein Hox-A13 (Mus musculus) (Q62424 whole entry, looked up): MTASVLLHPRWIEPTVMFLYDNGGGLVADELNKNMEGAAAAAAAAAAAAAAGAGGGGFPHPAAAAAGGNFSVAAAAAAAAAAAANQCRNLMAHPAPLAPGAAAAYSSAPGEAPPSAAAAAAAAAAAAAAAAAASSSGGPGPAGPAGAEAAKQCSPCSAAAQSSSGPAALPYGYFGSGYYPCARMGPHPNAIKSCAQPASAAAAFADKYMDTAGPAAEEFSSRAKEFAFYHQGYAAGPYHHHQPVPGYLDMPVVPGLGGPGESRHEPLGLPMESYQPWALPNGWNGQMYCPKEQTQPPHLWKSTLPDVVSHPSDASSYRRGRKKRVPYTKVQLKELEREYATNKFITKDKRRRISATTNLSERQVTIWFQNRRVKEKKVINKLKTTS

| Compound | composite z-score [1] | composite z-score (XIP peptide (Xip251-270)) | z-score [2] | z-score [3] | z-score [4] | z-score [5] |
| --- | --- | --- | --- | --- | --- | --- |
| C=CCNC(=O)[C@H]1[C@@H]2C(=O)O[C@@H](c3ccccc3)[C@@H](c3ccccc3)N2[C@@H](c2ccc(O)cc2)[C@]12C(=O)N(C(=O)OCCOC)c1ccc(C#CCC(C(=O)OC)C(=O)OC)cc12 | 2.8 (inactive) | 0.761 | -2.07 | -0.414 (inactive) | -0.0546 (inactive) | -0.0093 (inactive) |
| CC(=O)N1CC(C(O)C2C=CC3C(=O)NC(=O)C3N2Nc2ccc(Cl)cc2Cl)c2ccccc21 (stereo unspecified) | 0.111 (inactive) | 0.0205 | -0.252 | -4.92 (inactive) | 0.358 (inactive) | 0.492 (inactive) |
| [N-]=[N+]=Nc1ccccc1C[C@@]1(C(=O)O)N=C(c2ccc(OCCCO)cc2)O[C@@H]1c1ccccc1N=[N+]=[N-] | 0.0588 (inactive) | 0.736 | -1.74 | -5.17 (inactive) | -0.267 (inactive) | -0.317 (inactive) |
| O=C1OCC=C[C@H]2OC34C=CCN(c5ccc6ccccc6c5)C(=O)[C@H]3N(CCCCCO)C(=O)[C@@H]4[C@@H]12 (stereo partly specified) | 0.407 (inactive) | 0.351 | -0.471 | -4.6 (inactive) | 0.464 (inactive) | 0.0639 (inactive) |
| CCOC(=O)C1=CC[C@@H](c2ccccc2)N(S(=O)(=O)c2ccc(C)cc2)[C@H]1c1cccc(OC)c1 | -0.285 (inactive) | 0.291 | -2.14 | 0.892 (inactive) | 0.238 (inactive) | -0.67 (inactive) |
| C=C(COC)/C(=C/C[C@@H](OC(C)=O)c1ccc(CO)o1)c1cc(C(=O)OC)ccc1OC | 0.824 (inactive) | 0.147 | 0.0394 | -4.84 (inactive) | -1.06 (inactive) | -1.26 (inactive) |
| COCCCNC(=O)[C@@]1(c2ccc([N+](=O)[O-])cc2)CC(=O)N(CC23CC4CC(CC(C4)C2)C3)[C@@H]1c1ccc(CO)cc1I | 1.15 (inactive) | 0.383 | -1.13 | -4.38 (inactive) | 0.568 (inactive) | 0.885 (inactive) |
| C=C(CCCC)/C(=C/C[C@H](OC(C)=O)c1ccc(OCCO)cc1)c1cc(C(=O)OC)ccc1OC | -0.124 (inactive) | 0.71 | -2.82 | -3.64 (inactive) | -1.09 (inactive) | -1.97 (inactive) |
| O=C1O[C@H](c2ccccc2)[C@H](c2ccccc2)N2[C@H]1[C@@H](C(=O)Nc1nc3ccccc3s1)[C@]1(C(=O)Nc3ccc(C#CC4=CCCCC4)cc31)[C@H]2c1ccc(O)cc1 | 0.847 (inactive) | 0.541 | -0.987 | 3.34 (inactive) | -0.433 (inactive) | -0.749 (inactive) |
| COc1ccc(C(=O)Nc2cccc(CN3C(=O)[C@]4(O[C@H](CCn5cc([C@H](O)c6ccccc6)nn5)[C@@H]([Si](C)(C)c5ccc(OC)cc5)[C@@H]4C)c4ccccc43)c2)cc1 | 0.0632 (inactive) | 0.497 | -2.76 | 2 (inactive) | -0.161 (inactive) | -0.0692 (inactive) |
| CC(C)(C)OC(=O)CC[C@]1(C(=O)N2CCCCC2)COC(c2ccc(OCCCO)cc2)=N1 | 0.252 (inactive) | 0.643 | -1.4 | -4.56 (inactive) | -0.334 (inactive) | 0.131 (inactive) |
